A selection: hits, their analogues and other compounds. The true share with any hit is near 21%.
Pf growth 96h = Primary qHTS for delayed death inhibitors of the malarial parasite plastid, 96 hour incubation. P. falciparum luciferase reporter growth, 96 h. Potency, µM (titrated, usually from 28.7 µM), hits mostly inhibitors. hit rate 6.9% among 320,000; active means well fitted inhibition curve with a large enough effect; inconclusive means small, poorly fitted or top-dose-only effect, or another doubt; inactive means no such curve, though single readings can be large or run the other way
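Plates of compound plus infected erythrocytes (2% hematocrit, 0.05% parasitemia final) incubate 96 hours, 37 C, 5% CO2. Detection reagent added; reduced luminescence from the parasites' luciferase reporter flags inhibition.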
Cycloheximide cs = Cycloheximide Counterscreen for Small Molecule Inhibitors of Shiga Toxin; cell reporter, cycloheximide protein synthesis inhibition counterscreen; max response, %; hit rate 12% among 300,000; in the data active means max response mostly above about 13%, no sharp cut-off; inactive means mostly below about 14%; further: read at 38.3 µM for the half of the compounds with a filed dose
Pf growth 48h = Primary qHTS for delayed death inhibitors of the malarial parasite plastid, 48 hour incubation; P. falciparum luciferase growth in erythrocytes, 48 h; Potency, µM (series often up to 28.7 µM), actives largely listed as inhibitors; hit rate 5.9% among 310,000; AID 504832, 2011; active means well fitted inhibition curve with a large enough effect; inconclusive means small, poorly fitted or top-dose-only effect, or another doubt; inactive means no such curve, though single readings can be large or run the other way
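Luciferase-expressing P. falciparum in infected erythrocytes (2% hematocrit, 0.1% parasitemia final) in RPMI 1640/0.5% Albumax were exposed to compound for 48 hours at 37 C, 5% CO2; growth read as luminescence.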
Shiga toxin inh = A qHTS for Small Molecule Inhibitors of Shiga Toxin; inhibition, % at 38.7 µM; hit rate 9.2% among 290,000; AID 2315, 2010; Vero cells, Shiga toxin protein synthesis inhibition reporter; in the data active means inhibition mostly above about 28%, no sharp cut-off; inactive means mostly below about 43%
NS1 inh = qHTS Assay for Inhibitors of Influenza NS1 Protein Function; AID 2326, 2010; Potency, µM (top dose mostly 46.1 µM); hit rate 0.4% among 270,000; further: actives are rising curves; nearly all actives have a fitted effect of over 50% in size
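Growth recovery, yeast-based: influenza A NS1 expressed in S. cerevisiae causes slow growth, and suppressors are detected by OD600. The parent strain without NS1 is used as positive control.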
SARS PLP yeast = qHTS of Yeast-based Assay for SARS-CoV PLP; S. cerevisiae expressing SARS-CoV PLpro, growth rescue; hit rate 0.19% among 330,000; Potency, µM (top dose mostly 32.9 µM), most hits filed as activators; AID 485353, 2010; further: nearly all actives have a fitted effect of over 55% in size
Each line names hits and unclear results; the compound was inactive in the other large screens. Unless noted, the call rests on the fitted dose curve.

Cc1ccc(S(=O)(=O)N2CCOCC2)cc1NC(=O)COC(=O)CNC(=O)c1ccc(Cl)cc1Cl	none (no result: SARS PLP yeast)
CN1CCN(c2ccc(NC(=O)CN3CCOCC3)cc2F)CC1	Pf growth 96h inconclusive, Pf growth 48h inconclusive (no result: NS1 inh)
COCCn1c(SC(C)C(=O)NCC2CCCO2)nc2scc(-c3ccc(F)cc3)c2c1=O (stereo not given)	Pf growth 96h inconclusive, Pf growth 48h 13µM (no result: Cycloheximide cs, Shiga toxin inh, NS1 inh)
CN(C)/C=C(\c1cnc(Cl)s1)S(=O)(=O)c1ccccc1	none
CCOC(=O)c1sc(NC(=O)C2CC2)nc1C	Pf growth 96h inconclusive (no result: Pf growth 48h)
COc1ccc(N2CCN(C(=O)CN3C(=O)NC4(CCCc5ccccc54)C3=O)CC2)cc1 (stereo not given)	Pf growth 48h inconclusive (no result: Cycloheximide cs, Shiga toxin inh, NS1 inh)
O=C1C2C(C(=O)N1/N=C/c1cccc([N+](=O)[O-])c1)C1C=CC2C12CC2 (stereo not given)	Cycloheximide cs 52, Shiga toxin inh 75
CCN(CC)S(=O)(=O)c1cc(NC(=O)C2CCN(c3ncnc4sc(C)c(C)c34)CC2)ccc1Cl	Pf growth 96h 5.22µM, Pf growth 48h 11.7µM (no result: Cycloheximide cs, Shiga toxin inh, NS1 inh)
CCOC(=O)c1c(C)c(C(=O)Nc2ccc3c(c2)OCO3)c(C)n1C	Pf growth 48h inconclusive, Shiga toxin inh 41.5
Cc1cccc(N2CC(C(=O)Nc3nnc(SCC(=O)NCC4CCCO4)s3)CC2=O)c1 (stereo not given)	Pf growth 48h inconclusive
COC(=O)C/C=N/N=C1/NC(=O)/C(=C/C(=O)O)S1	Pf growth 96h 9.3µM, Pf growth 48h inconclusive
COc1ccc(CN(C)C(=O)Cn2ccc(N)nc2=O)cc1OC	Pf growth 96h inconclusive (no result: Cycloheximide cs, Shiga toxin inh, NS1 inh)
Cc1cc(C)c(S(=O)(=O)N2CCCOC2CNC(=O)C(=O)NCc2ccco2)c(C)c1 (stereo not given)	none
O=C(Nc1cccc(Cl)c1)C1C2CCC3C(CCC21)C3(Cl)Cl (stereo not given)	Pf growth 96h inconclusive, Pf growth 48h 9.3µM
NC(=O)C1CC(=O)N(c2ccc(OCc3ccc(F)cc3)cc2)C1 (stereo not given)	Cycloheximide cs 37, Shiga toxin inh 94
CCCC[n+]1ccn(-c2nc3ccccc3nc2[N-]S(=O)(=O)c2ccc(Cl)cc2)c1	none
CCN1C(=O)[C@H]2[C@@H](c3ccc(-c4ccccc4)cc3)N[C@@](Cc3ccccc3)(C(=O)OC)[C@H]2C1=O	Pf growth 96h inconclusive, Pf growth 48h 10µM (no result: Cycloheximide cs, Shiga toxin inh, NS1 inh)
Cc1ccc(C)c(CN2C(=O)c3ccccc3S(=O)c3ccc(C(=O)N4CCN(c5ccccn5)CC4)cc32)c1 (stereo not given)	Pf growth 96h inconclusive, Pf growth 48h 12µM (no result: NS1 inh)
CCC(C)Nc1nc2c(c(=O)[nH]c(=O)n2C)n1CCCc1ccccc1 (stereo not given)	Pf growth 96h 4.15µM
COc1ccc(-n2cnc3cc(NS(=O)(=O)c4ccc(C)cc4)ccc32)cc1	Pf growth 96h inconclusive (no result: Pf growth 48h)
CCC(=O)Oc1ccc(NC(=O)c2ccco2)cc1	none
Cc1cccc(N=Cc2[nH]c3ccc(Br)c(Cl)c3c2O)c1	Pf growth 48h 14.7µM, Shiga toxin inh 62.8
CCC(CO)NCc1cc(OC)c(OCC(=O)NCCc2ccccc2)cc1Br (stereo not given)	Pf growth 96h 4.1µM, Pf growth 48h inconclusive
Cc1noc(C)c1CSCC(=O)N(C)CC(=O)Nc1ccc(Cl)cc1	none
O=[N+]([O-])c1cc(C(F)(F)F)cc([N+](=O)[O-])c1NCCNC(=S)Nc1ccc(Cl)c(Cl)c1	Pf growth 96h inconclusive, Pf growth 48h 9.3µM
Cc1ccc(S(=O)(=O)N2Cc3ccccc3CC2C(=O)Nc2cc(C)on2)cc1 (stereo not given)	none
Nc1ccc(OCc2ccccc2)cc1	Pf growth 96h inconclusive, Cycloheximide cs 17.1, Shiga toxin inh 36.2, NS1 inh inconclusive
C=CCn1c(N)c(C(=O)Nc2ccccc2OC)sc1=S	none (no result: Pf growth 96h)
O=C(c1cccs1)N1CCC(c2ccccc2)C1 (stereo not given)	Cycloheximide cs 41, Shiga toxin inh 97
CCC(C)c1ccccc1N1CC(C(=O)NCCC2=CCCCC2)CC1=O (stereo not given)	Pf growth 96h 15µM, Pf growth 48h inconclusive (no result: Cycloheximide cs, Shiga toxin inh, NS1 inh)
COc1ccc(Nc2nc(N)nc(CSc3nnc(C)s3)n2)cc1	Pf growth 96h inconclusive, Cycloheximide cs 28.8, Shiga toxin inh 56.3
O=C(N/N=C/c1cccnc1)c1cccc(Cl)c1	Cycloheximide cs 28, Shiga toxin inh 33
COc1cc(CNCCO)ccc1OCCc1ccccc1	Cycloheximide cs 12.7
N#C/C(=C\c1ccco1)C(=O)NCc1ccccc1	Cycloheximide cs 35, Shiga toxin inh 41 (no result: NS1 inh)
O=C(O)[C@H](Cc1ccccc1)N1Cc2ccccc2C1=O	none (no result: Pf growth 48h)
CN1C[C@@H]2C(c3ccc(C(F)(F)F)cc3)C3(c4cccnc4)CC2(C3)[C@H]1c1ccccc1 (stereo not given in full)	Pf growth 96h 2.94µM, Pf growth 48h 2.33µM
O=C1Nc2cc(Cl)c(Cl)cc2N(O)N1c1ccc(Cl)c(Cl)c1	none
CN1N=C(C(=O)N2CCCC(N3CCN(c4ccc(F)cc4)CC3)C2)CCC1=O (stereo not given)	Pf growth 96h inconclusive
CCN(Cc1ccncc1)Cc1ccc(Br)cc1	Pf growth 96h inconclusive, Pf growth 48h inconclusive
COCCn1c(C)cc(C(=O)CSc2nc3ccccc3c(=O)[nH]2)c1C	Pf growth 96h 0.29µM, Cycloheximide cs 53, Shiga toxin inh 92
CCOc1ccccc1NC(=O)CNS(=O)(=O)c1ccc2nc(C)sc2c1	Pf growth 96h inconclusive, Pf growth 48h inconclusive (no result: NS1 inh)
Cc1ccc(OCc2nc(C#N)c(NCc3ccc4c(c3)OCO4)o2)cc1	none
Nc1c(C(=O)Nc2ccc3c(c2)OCCO3)nnn1Cc1cccc(F)c1	none (no result: Cycloheximide cs, Shiga toxin inh, NS1 inh)
O=C(c1ccco1)N1CCN(Cc2nc(-c3cccs3)no2)CC1	Cycloheximide cs 11, Shiga toxin inh 35
C/C(Cn1ncc(N2CCOCC2)c(Cl)c1=O)=N\O	none
COc1cc2[nH]c(C(=O)N3CCc4ccccc43)cc2c(OC)c1OC	Cycloheximide cs 30, Shiga toxin inh 47
COC(=O)[C@]1(Cc2ccccc2)N[C@H](c2ccc(-c3ccc4c(c3)OCO4)cc2)[C@@H]2C(=O)N(C)C(=O)[C@@H]21	Pf growth 96h inconclusive, Pf growth 48h inconclusive (no result: Cycloheximide cs, Shiga toxin inh, NS1 inh)
O=C1CC2(CCN(C(=O)C(=O)c3c[nH]c4ccccc34)CC2)Oc2ccccc21	Pf growth 96h inconclusive, Pf growth 48h inconclusive
Cc1cc(=O)oc2cc(OCC(=O)N3CC(=O)Nc4ccccc43)c(Cl)cc12	Pf growth 96h inconclusive, Pf growth 48h 13µM (no result: Cycloheximide cs, Shiga toxin inh, NS1 inh)
CCOC(=O)c1ccc(N/C=C/C(=O)c2ccco2)cc1	Cycloheximide cs 40, Shiga toxin inh 66 (no result: Pf growth 48h)
Cc1ccc(CNC(=O)CCc2c(C)nn(-c3ccc(N4CCOCC4)nn3)c2C)cc1	Pf growth 96h inconclusive
C=CCn1c(C)cc(C(=O)COc2ccc(S(=O)(=O)N3CCCC3)cc2[N+](=O)[O-])c1C	Pf growth 96h inconclusive, Cycloheximide cs 13.2, Pf growth 48h inconclusive, NS1 inh inconclusive
CC1CCC(NC(=O)C2CCN(C(=O)Nc3ccccc3)CC2)CC1 (stereo not given)	none (no result: Cycloheximide cs, Shiga toxin inh, NS1 inh)
Cn1cccc1C(=O)OCC(=O)Nc1sccc1C#N	none (no result: Pf growth 96h, Cycloheximide cs, Pf growth 48h, Shiga toxin inh, NS1 inh)
Cc1ccc(NS(=O)(=O)c2ccc3c(c2)CC(=O)N3)cc1C	Pf growth 96h inconclusive, NS1 inh inconclusive
O=C(Nc1cccc([N+](=O)[O-])c1)Nc1ccc2c(c1)CCC2	Cycloheximide cs 12
O=C1NCCO1	none (no result: Cycloheximide cs, Shiga toxin inh, NS1 inh, SARS PLP yeast)
CCOC(=O)Cn1nnc(-c2ccc(SC)cc2)n1	Cycloheximide cs 47, Shiga toxin inh 67 (no result: Pf growth 96h)
Cc1nc(CSc2n[nH]c(=O)n2-c2cccc(F)c2)cs1	none
